# Source: PubChem BioAssay (several laboratories)
# In the library only some 3.8% were active in any assay of this set; here they are far more common.
# ERa SRC1 pot: enhancers of ERα–SRC-1 coactivator binding, primary screen, biochemical, TR-FRET, ERα LBD, low estradiol; TR-FRET ERalpha-LBD/SRC-Cy5 coactivator binding, 2 h; 100 = basal binding, no effect; coactivator binding (% of control), % at 25.6 µM; actives 1.3% (n = 86,000); AID 639, 2007; in the data active means activity above about 200%;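 further: binding measured in presence of low estradiol as agonist stimulus; 0% = peptide alone without receptor and 100% = receptor with peptide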
# MT1-MMP txn act: MT1-MMP promoter reporter activation – cell-based, luciferase luminescence, primary screen; HT1080 MT1-MMP promoter luciferase reporter, overnight; hits give high values; activation factor at 10 µM; actives 0.16% (n = 86,000); AID 750, 2007;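 active means activation factor of at least 2 for MT1-MMP transcription at 10 µM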
# hDAT+cocaine: changed hDAT dopamine uptake under cocaine IC80, either direction, primary screen, cocaine antagonist project, cell-based, LLC-PK1 hDAT, [14C]-dopamine uptake, MLSMR | LLC-PK1 hDAT cells, [14C]-dopamine uptake with cocaine IC80; actives deviate in either direction | Sodium-dependent dopamine transporter (Homo sapiens), Q01959 | actives 1.3% (n = 110,000) | B-score at 10 µM;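 active means Z score or B-score, a plate-position-corrected score, falls beyond the plate's 99.7% confidence bounds, in either direction; inactive means both scores lie inside the 99.7% bounds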;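 further: scored against the spread of the other compound wells on the same plate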
# Target sequence (Q01959 whole entry, looked up): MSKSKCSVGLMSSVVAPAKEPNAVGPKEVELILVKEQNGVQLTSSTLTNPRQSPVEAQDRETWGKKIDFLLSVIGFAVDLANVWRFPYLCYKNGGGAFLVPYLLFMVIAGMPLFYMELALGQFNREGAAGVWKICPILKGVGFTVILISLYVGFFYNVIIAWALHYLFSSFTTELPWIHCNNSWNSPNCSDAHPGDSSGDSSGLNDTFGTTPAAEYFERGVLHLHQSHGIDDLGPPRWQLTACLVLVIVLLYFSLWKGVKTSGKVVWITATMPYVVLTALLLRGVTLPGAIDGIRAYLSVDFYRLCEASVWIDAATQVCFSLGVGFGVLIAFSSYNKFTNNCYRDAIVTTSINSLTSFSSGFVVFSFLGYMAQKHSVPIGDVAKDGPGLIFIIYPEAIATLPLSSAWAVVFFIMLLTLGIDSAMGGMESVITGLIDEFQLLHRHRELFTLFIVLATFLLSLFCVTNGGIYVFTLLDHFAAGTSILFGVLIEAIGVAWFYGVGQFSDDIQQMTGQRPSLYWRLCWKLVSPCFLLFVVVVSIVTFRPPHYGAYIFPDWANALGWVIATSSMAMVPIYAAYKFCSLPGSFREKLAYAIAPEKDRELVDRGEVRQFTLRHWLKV
# ERa coact inh: ERα–SRC-1 coactivator interaction inhibitors, primary screen, biochemical, TR-FRET, ERα LBD, estradiol-bound; TR-FRET ER-alpha LBD / SRC-1 peptide; inhibition, % at 25.6 µM; actives 1.7% (n = 86,000); AID 629, 2007; in the data active means inhibition above about 50%;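 further: 0% = receptor plus peptide control and 100% = peptide only without receptor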
# ERb coact inh: inhibitors of ERβ-SRC1 coactivator interaction, primary screen, biochemical, TR-FRET, ERβ LBD, SRC-1 peptide; actives 1.3% (n = 86,000); Estrogen receptor beta (Homo sapiens), Q92731; TR-FRET ER-beta LBD / SRC1-Cy5 peptide binding; receptor agonist-loaded with 1 µM estradiol; inhibition, % at 25.6 µM; AID 633, 2007;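 active means compounds whose percent inhibition of the receptor-coactivator binding signal exceeds about 50% in the single-dose screen, limit read from the data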;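 further: 0% = receptor plus peptide wells without compound and 100% = peptide-only wells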
# * marks the source's active call; other numbers are inactive results; . = no result given; [ ] = another dose, or the depositor's remark.
SMILES,ERa SRC1 pot,MT1-MMP txn act,hDAT+cocaine,ERa coact inh,ERb coact inh
Cc1nnc(C)n1N1C(=O)c2cccc3cccc(c23)C1=O,107,1.1,.,-30,-12
COc1cccc2c(=O)n(CC(=O)N3CCCc4ccccc43)ccc12,99,1.1,0.6,-1,-6
CC1(C)C(=O)Nc2ccccc2N1C(=O)COC(=O)C12CC3CC(CC(O)(C3)C1)C2,54,1.1,-0.69,88*[fluorescence artefact?],78*[fluorescence artefact?]
CCOc1ccc2nc(SCC(=O)NC(=O)NCc3ccco3)[nH]c2c1,74,1,0.84,38,56*[fluorescence artefact?]
COC(=O)c1ccc(CSc2nc3c(cnn3-c3ccc(Cl)cc3)c(=O)[nH]2)o1,343*[fluorescence artefact?],1.1,-0.72,-37,-12
Cc1nn(Cc2ccc(Cl)c(Cl)c2)c(C)c1NC(=O)c1cc(-c2ccc3c(c2)OCO3)on1,94,1.2,0.19,36,-20
Cc1ccc2c(c1)c1cccc3c1n2CCN3CCC(N)=O,72,1.7,0.23,11,60*[fluorescence artefact?]
C=CCn1c(-c2ccc(S(=O)(=O)N3CCOCC3)cc2)csc1=Nc1ccccc1,215*,1.1,1.4,-7,-25
N#CCCCSc1nnnn1-c1cccc(Cl)c1,107,1.1,-0.53,-4,-2
O=C1NC(c2ccc(Br)cc2)Nc2sc3c(c21)CCC3 (stereo not drawn),26,1.4,0.59,51*,64*
CCOC(=O)c1ccccc1NC(=O)COc1cc(=O)n(CC)c2ccccc12,278*[fluorescence artefact?],1,-1.3,19,45
CCCC1CCc2c(sc(N)c2C(N)=O)C1 (stereo not drawn),67,1.1,-0.092,-6,0
CCOc1ccc(OCC)c(NC(=O)CN2CCC(NC(=O)c3cccc(F)c3)CC2)c1,102,1.2,3.3*,2,-6
CCCCNC(=O)Cc1cc(=O)[nH]c(=O)[nH]1,.,.,0.014,.,.
Cc1ccc(N2C(=O)CC(Sc3ncn[nH]3)C2=O)cc1C (stereo not drawn),54,1,-3.1*,-1,-3
O=c1oc(-c2ccco2)nc2ccccc12,90,.,-0.19,4,-2
CC/C=C/C(=O)N1CC2(CC(c3cccc(NC(=O)COc4ccc(Cl)cc4)c3)=NO2)C[C@H]1C(N)=O (stereo partly drawn),.,.,0.47,.,.
C#Cc1ccc([C@@H]2C=C(C(=O)N3CCOCC3)O[C@H](OCc3ccc(CO)cc3)C2)cc1,.,.,0.3,.,.
Cc1ccc(CNC(=O)c2cc3c(C)nc4ccccc4c3o2)cc1,171,.,1.3,57*[fluorescence artefact?],32
CC(C)CNC(=O)c1c(N)n(/N=C/c2ccccn2)c2nc3ccccc3nc12,228*[fluorescence artefact?],0.9,0.34,69*,27
O=C(CSc1nn(-c2ccc(F)cc2)c(=S)s1)NC(=O)NCc1ccco1,72,1.2,0.43,67*[fluorescence artefact?],47
CCCCNC(=O)c1c(CSc2ccccc2)noc1C(=O)NCc1ccccc1,.,.,-0.47,.,.
C/C=C\C=C\C(=O)Nc1cccc(C2=NOC3(C2)C[C@@H](C(N)=O)N(C(=O)C(c2ccccc2)c2ccccc2)C3)c1 (stereo partly drawn),.,.,1.4,.,.
CCCCSc1ccc2nc(-c3ccc(C#N)cc3)cn2c1,.,.,2.4*,.,.
COC(=O)[C@@H]1C[C@H]2CC[C@H](O)C[C@H]2N1Cc1c(F)cccc1Cl,.,1.1,.,.,.
SMILES,ERa SRC1 pot,MT1-MMP txn act,hDAT+cocaine,ERa coact inh,ERb coact inh
COc1ccc(-c2nnn(CC(=O)Nc3sc4c(c3C#N)CCCC4)n2)cc1,115,1.2,-0.036,51*[fluorescence artefact?],24
Cc1ccc(S(=O)(=O)N2CCCN(c3nc4cc(C)ccc4cc3C#N)CC2)cc1,350*[fluorescence artefact?],1.3,1.8,35,45
CC(C)c1nnc(NC(=O)Cc2cccs2)s1,89,1.2,0.64,13,24
COc1ccc(C(=O)N2CCN(C(=O)Cc3ccccc3)CC2)cc1OC,99,1.3,0.038,-1,-1
COc1ccc(C2c3c(-c4cc(Cl)c(C)cc4O)n[nH]c3C(=O)N2Cc2cccnc2)cc1OC (stereo not drawn),86,1,3*,2,3
O=C(CN1C(=O)c2ccccc2C1=O)Nc1ccccc1C(=O)NC1CCCCC1,108,1.2,0.016,6,-6
CCCn1cnc2c(c1=O)c1nc3ccccc3nc1n2CCC1=CCCCC1,105,1.1,-0.026,2,8
CCCCOC(=O)Nc1cccc(Cl)c1C,111,1.8,0.099,4,-9
Cc1ccc(/C=c2\sc3nc(-c4ccco4)nn3c2=O)o1,113,1.1,-1.2,70*,64*[fluorescence artefact?]
O=C(Nc1sc2c(c1C(=O)O)CCC2)c1ccccc1,25,1.2,.,79*[fluorescence artefact?],76*
COc1ccc(OC)c(C2Nc3nc4ccccc4n3C(C)=C2C(=O)Nc2ccc(C)cc2C)c1 (stereo not drawn),98,1.1,1.1,5,-10
O=C(Nc1ccc(OC(F)F)c(Cl)c1)Nc1ccc2c(c1)OCO2,94,1.3,-7*,5,6
C=CCSc1nc(-c2ccccc2)c2cc(Cl)ccc2n1,.,.,-1.6*,.,.
Cc1cccc(NC(=O)N2CCC(c3nc4ccccc4o3)CC2)c1,123,1.1,-0.19,-13,-4
CC1CCC2(CC1)N=C(N)Nc1nc3ccccc3n12 (stereo not drawn),38,1.2,0.0029,63*[fluorescence artefact?],4
CCOC(=O)C1=C(CCc2ccccc2)NC(=O)NC1c1ccc(Cl)cc1 (stereo not drawn),.,1.1,.,.,.
CC(Cc1ccccc1)C(=O)NCC1CC1 (stereo not drawn),.,1,.,.,.
CCOC(=O)C(NC(C)=O)(N1CCOCC1)C(F)(F)F (stereo not drawn),115,1.1,1.8*,-4,-1
O=C(NCc1ccccc1)c1ccc(CN2CCOCC2)cc1,114,1.1,0.4,-15,-22
CCOC(=O)Cn1c(-c2nonc2NC(=O)c2ccccc2F)nc2ccccc21,322*,.,0.019,25,29
CCC(=O)Nc1nonc1-c1nc2ccccc2n1N(C(=O)CC)C(=O)CC,59,1.2,.,59*,50
COc1ccc(NC(=O)c2noc3c2CCC3)cc1,44,.,0.26,86*[fluorescence artefact?],90*[fluorescence artefact?]
Cc1cc(C)cc(NC(=O)CSCc2nc3c(nnn3Cc3ccc(F)cc3)c(=O)[nH]2)c1,101,1.2,-0.59,1,-4
CC(C)Sc1nc(SCC(=O)NCc2ccco2)c2c3c(sc2n1)COC(C)(C)C3,195,1.2,1.4,1,0
